# In PubChem BioAssay AID1159580 (chemical genetic matrix, 2015):
# In all, about 5,500 compounds went through this assay and about 2,000 (36%) were called active. About 18% were inconclusive and are not listed. Some of the results follow. A number with no mark means an inactive call. No stated cut-off is given here; in the data, active means normalized growth mostly below about 0.91 (no sharp cut-off); inconclusive means no clear call, values can overlap the other calls; inactive means mostly above about 0.92.
# Assay: chemical genetic growth profiling, strain panel (AID 1159580);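 further: tested at 20 µM; growth read once vehicle control cultures reached saturation at 30 °C; 1 = growth at the plate median or of vehicle wells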
# Conditions: growth OD
# [1] = S. cerevisiae deletion strains, locus YAL013W, strain DEP1, stronger effect = lower value
# [2] = S. cerevisiae deletion strains, locus YBR229C, strain ROT2, stronger effect = lower value
# [3] = S. cerevisiae deletion strains, locus YDL101C, strain DUN1, stronger effect = lower value
# [4] = S. cerevisiae deletion strains, locus YDR150W, strain NUM1, stronger effect = lower value
# [5] = S. cerevisiae deletion strains, locus YEL061C, strain CIN8, stronger effect = lower value
# [6] = S. cerevisiae deletion strains, locus YGR078C, strain PAC10, stronger effect = lower value
# [7] = S. cerevisiae deletion strains, locus YHR030C, strain SLT2, stronger effect = lower value
# [8] = S. cerevisiae deletion strains, locus YHR087W, strain rtc3, stronger effect = lower value
# [9] = S. cerevisiae deletion strains, locus YJL187C, strain SWE1, stronger effect = lower value
# [10] = S. cerevisiae deletion strains, locus YJR043C, strain POL32, stronger effect = lower value
# [11] = S. cerevisiae deletion strains, locus YJR075W, strain HOC1, stronger effect = lower value
# [12] = S. cerevisiae deletion strains, locus YKL190W, strain CNB1, stronger effect = lower value
# [13] = S. cerevisiae deletion strains, locus YLR039C, strain RIC1, stronger effect = lower value
# [14] = S. cerevisiae deletion strains, locus YLR058C, strain SHM2 (second series), stronger effect = lower value
# [15] = S. cerevisiae deletion strains, locus YLR085C, strain ARP6, stronger effect = lower value
# [16] = S. cerevisiae deletion strains, locus YLR262C, strain YPT6, stronger effect = lower value
# [17] = S. cerevisiae deletion strains, locus YML094W, strain GIM5, stronger effect = lower value
# [18] = S. cerevisiae deletion strains, locus YMR219W, strain ESC1, stronger effect = lower value
# [19] = S. cerevisiae deletion strains, locus YMR263W, strain SAP30, stronger effect = lower value
# [20] = S. cerevisiae deletion strains, locus YNL153C, strain GIM3, stronger effect = lower value
# [21] = S. cerevisiae deletion strains, locus YNL298W, strain CLA4 (second series), stronger effect = lower value
# [22] = S. cerevisiae deletion strains, locus YNL322C, strain KRE1, stronger effect = lower value
# [23] = S. cerevisiae deletion strains, locus YNR030W, strain Alg12, stronger effect = lower value
# [24] = S. cerevisiae deletion strains, locus YOL006C, strain TOP1, stronger effect = lower value
# [25] = S. cerevisiae deletion strains, locus YPL055C, strain LGE1, stronger effect = lower value
# [26] = S. cerevisiae deletion strains, locus YPL241C, strain CIN2, stronger effect = lower value
# [27] = S. cerevisiae deletion strains, locus YPR135W, strain CTF4, stronger effect = lower value
# [28] = S. cerevisiae strains, strain wild type, stronger effect = lower value
structure (smiles),measurement,setting,value
CSc1ncc(C#N)c2nc(-c3ccc(N(C)C)cc3)nn12,normalized growth,[1],1.01
same,normalized growth,[2],0.991
same,normalized growth,[3],0.974
same,normalized growth,[4],0.966
same,normalized growth,[5],1
same,normalized growth,[6],0.983
same,normalized growth,"S. cerevisiae deletion strains, locus YGR229C, strain SMI1, stronger effect = lower value",1
same,normalized growth,[7],1
same,normalized growth,[8],1.05
same,normalized growth,[9],1.01
same,normalized growth,[10],0.975
same,normalized growth,[11],0.994
same,normalized growth,[12],1.01
same,normalized growth,[13],1.08
same,normalized growth,[14],1.02
same,normalized growth,[15],1.02
same,normalized growth,[16],1.09
same,normalized growth,[17],1.05
same,normalized growth,[18],1.01
same,normalized growth,[19],1.01
same,normalized growth,[20],0.985
same,normalized growth,[21],1.04
same,normalized growth,[22],1
same,normalized growth,[23],1.03
same,normalized growth,[24],1.04
same,normalized growth,[25],1.01
same,normalized growth,[26],1.01
same,normalized growth,[27],0.968
same,normalized growth,[28],1
Fc1cc(F)cc(COc2cc(Cl)cc(Cl)c2)c1,normalized growth,[1],1
same,normalized growth,[2],0.987
same,normalized growth,"S. cerevisiae deletion strains, locus YCL061C, strain MRC1, stronger effect = lower value",0.96
same,normalized growth,[3],1.01
same,normalized growth,"S. cerevisiae deletion strains, locus YDL134C, strain PPH21, stronger effect = lower value",0.992
same,normalized growth,[4],0.885
same,normalized growth,[5],1.01
same,normalized growth,[6],0.96
same,normalized growth,[7],0.522 (active)
same,normalized growth,[8],0.959
same,normalized growth,[9],0.968
same,normalized growth,[10],0.985
same,normalized growth,[11],0.913
same,normalized growth,[12],0.967
same,normalized growth,[13],1.01
same,normalized growth,[14],0.972
same,normalized growth,[15],0.822
same,normalized growth,[16],0.943
same,normalized growth,[17],1.01
same,normalized growth,[18],0.984
same,normalized growth,[19],0.97
same,normalized growth,"S. cerevisiae deletion strains, locus YMR307W, strain GAS1, stronger effect = lower value",0.739
same,normalized growth,[20],1
same,normalized growth,[21],0.919
same,normalized growth,[22],0.987
same,normalized growth,[23],0.928
same,normalized growth,[24],0.8
same,normalized growth,[25],0.922
same,normalized growth,[26],0.832 (active)
same,normalized growth,[27],0.886
same,normalized growth,[28],0.96
